# Measurements from PubChem BioAssay AID1259312 (Keith Lab, Institute of Cancer Science, University of …, 2017).
# The whole screen tested about 4,500 compounds, of which about 200 (4.4%) were called active.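 How the source made its calls: active means cell survival measured by absorbance rises more than 2.5-fold over infected cells without compound; inactive means the rest.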 Many of the other results were omitted from the sample, so actives are more common in it than they were.
# Experiment: survival after telomere uncapping, modulators, primary screen, cell-based (AID 1259312);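 further: virus expresses mutant telomerase RNA that uncaps telomeres and kills cells; compound added 2 days after infection so exposure lasts 3 days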
# Details: HCT116 + Ad-hTR-mut, MTT, 5 d; at 10 µM, stronger effect = higher value
row,SMILES,fold change
1,Cc1cc(C(F)(F)F)nn1CC(N)=O,3.13 (active)
2,c1ccc(OCC2CCNCC2)nc1,2.98 (active)
3,CN=C1/C(=N/O)C=CC2CCCCC12 (configuration not stated),inactive
4,O=C(O)CCn1cnnn1,-1.36 (inactive)
5,O=[N+]([O-])c1ccc(N2CCN(S(=O)(=O)c3ccc4ccccc4c3)CC2)cc1,-1.1 (inactive)
6,CC(Sc1ccccc1)C(=O)N[C@@H]1C[C@H]2CC[C@@H]1C2 (some centres not stated),-1.09 (inactive)
7,O=C(Nc1ccc(Br)cc1Br)C(Cl)Cl,-6.77 (inactive)
8,CCc1sc(C(C2C(=O)CC(C)(C)CC2=O)C2C(=O)CC(C)(C)CC2=O)cc1Br,-6.02 (inactive)
9,Cc1cc(/C=c2\sc3nc4ccccc4n3c2=O)c(C)n1C1CCCC1,-1.02 (inactive)
10,c1ccc(-c2nc3ccccc3nc2-c2ccccc2)cc1,-1.02 (inactive)
11,O=C(O)CCSc1ncnc2ccccc12,-3.11 (inactive)
12,O=c1[nH]c(=O)n([C@@H]2O[C@H](CO)[C@@H](O)[C@H]2O)cc1Br,-3.23 (inactive)
13,CSc1ccc(C2C(C#N)=C(N)Oc3n[nH]c(C(C)(C)C)c32)cc1 (configuration not stated),-1.76 (inactive)
14,O=S(=O)(Nc1ccc(F)c(Cl)c1)c1ccc(Cl)cc1,2.99 (active)
15,CN1CC=C2[C@H](C1)[C@@H](c1ccccc1F)C(C#N)=C(N)C2(C#N)C#N,1.08 (inactive)
16,Cn1nccc1C(=O)O,3.48 (active)
17,c1ccc(-c2nc(-c3ccccn3)nc(-c3ccccn3)n2)nc1,3.31 (active)
18,Oc1ccc2ccccc2c1/C=N/c1nccs1,active
19,O=C(COc1ccc(Cl)cc1Cl)NCC1CCCO1 (configuration not stated),-1.41 (inactive)
20,O=S(=O)(c1ccc(Cl)cc1)N1CCCc2ccccc21,1.97 (inactive)
21,CS(=O)(=O)Nc1cccc(Cl)c1Cl,-1.31 (inactive)
22,O=C(O)c1[nH]c(=O)[nH]c(=O)c1[N+](=O)[O-],1.2 (inactive)
23,O=C(Nc1ccccc1)Nc1ccc2c(c1)OCCO2,-1.3 (inactive)

row,SMILES,fold change
1,COc1ccc(CC2=CN(C)CC3=C2OC(N)=C(C#N)C3c2ccc(OC)c(OC)c2)cc1OC (configuration not stated),-1.28 (inactive)
2,O=C(C[n+]1ccccc1)c1cccs1,4.15 (active)
3,CC(C)NC(=O)C(=O)NC1CC(C)(C)NC(C)(C)C1,-2.38 (inactive)
4,CCCc1ccn(CCSCC)c1-c1cccs1,-2.47 (inactive)
5,O=c1[nH]c2nonc2[nH]c1=O,inactive
6,O=c1[nH]n2cc(-c3[nH]ncc3[N+](=O)[O-])cnc2c1[N+](=O)[O-],4.1 (active)
7,O=C(O)CCc1cn(CCC(=O)O)cn1,3 (active)
8,NCCCN1CCc2ccccc21,-1.28 (inactive)
9,O=[N+]([O-])c1ccc2nc(CSc3nc4ccc(Br)cc4[nH]3)[nH]c2c1,3.33 (active)
10,CN=C1S/C(=C/c2cn(Cc3ccc(F)cc3)c3ccccc23)C(=O)N1C,-1.32 (inactive)
11,NCC12CC3CC(CC(C3)C1)C2,-1.38 (inactive)
12,C=C(C)n1c(=O)[nH]c2ccccc21,1.29 (inactive)
13,Nc1cc(Cl)ccc1N1CCOCC1,1.23 (inactive)
14,O=[N+]([O-])c1ccc(NCCCn2cnc3ccccc32)nc1,1.16 (inactive)
15,CC(C)(C)NC(=O)Nc1cccnc1Cl,-1.98 (inactive)
16,O=c1[nH]snc1N1CCOCC1,-1.16 (inactive)
17,O=C1CC(=O)N(c2ccc(Br)cc2)N1,-1.32 (inactive)
18,O=[N+]([O-])c1ccc(SCCO)c2ncccc12,1.52 (inactive)
19,Brc1ccc(-c2csc(Nc3ccccc3)n2)cc1,-1.95 (inactive)
20,O=C(CN1CCOCC1)Nc1nccs1,3.2 (active)
21,NNC(=O)COc1ccc2c(c1Br)CCCC2,2.77 (active)
22,COc1ccc2nc(N=C(N)N)nc(C)c2c1,1.75 (inactive)
23,CC(Nc1cc(Cl)ccc1[N+](=O)[O-])C12CC3CC(CC(C3)C1)C2 (configuration not stated),-1.01 (inactive)

row,SMILES,fold change
1,C(=N\c1nccs1)/c1ccco1,-1.62 (inactive)
2,O=C1/C(=C/c2ccc3c(c2)OCO3)CCc2ccccc21,-2.22 (inactive)
3,O=C(C(=O)N1CCc2ccccc21)N1CCc2ccccc21,-1.35 (inactive)
4,Nc1ccc(S(=O)(=O)Nc2ccc(Cl)nn2)cc1,2.5 (active)
5,O=C(Nc1ccc(I)cc1)C1CCCN1C(=O)c1cccs1 (configuration not stated),1.51 (inactive)
6,N#CC1(C#N)C(c2ccc(Cl)cc2Cl)C(C(=O)c2ccccc2)N2c3ccccc3C=CC21 (configuration not stated),1.29 (inactive)
7,COc1ccccc1OCCSc1nc2ccccc2o1,-1.24 (inactive)
8,CN(C)c1ccc(/C=C2\C(=O)ON=C2c2cccc(I)c2)cc1,-1.18 (inactive)
9,O=C(Nc1sc2c(c1C(=O)Nc1ccc(Br)cc1)CCC2)c1cccs1,1.12 (inactive)
10,Cn1c(=S)n(CCSc2nc3ccccc3n2C2CCCCC2)c2ccccc21,-2.22 (inactive)
11,O=S(=O)(NC1CCCCCC1)c1ccc(Cl)cc1,1.1 (inactive)
12,Oc1c(Br)cc(Br)cc1C=Nc1ccc(Br)cc1,inactive
13,CC(C)NC(=O)CC(=O)NN=C1CCCC1,1.85 (inactive)
14,O=[N+]([O-])c1cc(Cl)ccc1N1CCOCC1,-1.07 (inactive)
15,O=c1ccc(=O)n2n1Cc1ccccc1C2,3.52 (active)
16,CC(C)CC(N)C(N)=O (configuration not stated),-2.69 (inactive)
17,Cc1ccc(-c2nnc(CSc3nnc(-c4ccccc4)o3)o2)n1C,-1.36 (inactive)
18,N#CC1Cc2cc([N+](=O)[O-])ccc2-c2cc(Cl)cc(Cl)c21 (configuration not stated),-3.59 (inactive)
19,S=c1[nH]nc(Cc2n[nH]c(=S)n2Cc2ccccc2)n1Cc1ccccc1,4.65 (active)
20,O=[N+]([O-])c1ccc(S(=O)(=O)Nc2nc3ccccc3s2)cc1,1.84 (inactive)
21,CN(C)c1ccc(N2CC(=O)SC2=NC#N)cc1,-2.16 (inactive)
22,O=C(O)CSc1nc(SCc2ccccc2)nc2ccccc12,1.5 (inactive)
23,O=S(=O)(NCc1ccc2c(c1)OCO2)c1ccc2ccccc2c1,-1.07 (inactive)

row,SMILES,fold change
1,N#Cc1c(N)nc2c(c1-c1cccnc1)CCCCC2,-6.99 (inactive)
2,Cc1nn(-c2ccccc2)c(Cl)c1N=Nc1c(C)nn(-c2ccccc2)c1Cl,-1.52 (inactive)
3,NNC(=O)Cn1c2ccccc2c(=O)c2ccccc21,1.47 (inactive)
4,C(=C/c1ccccc1)/CN1CCN(Cn2nnc3ccccc32)CC1,-1.33 (inactive)
5,Nc1n[nH]c(-c2cccnc2)n1,2.61 (active)
6,c1ccc(-c2noc(CSc3nnnn3-c3ccccc3)n2)cc1,-1.1 (inactive)
7,O=S(=O)(c1ccccc1)N1CCN(CCO)CC1,-1.34 (inactive)
8,NC(=O)CCCc1c[nH]c2ccccc12,1.03 (inactive)
9,COc1cc2c(Cc3c4c5c(cc(OC)c(OC)c5c5c(OC)c(OC)ccc35)CCN4C)c3c4c(cc(OC)c(OC)c4c2cc1OC)CCN3C,-1.39 (inactive)
10,CC(C)N1CC=C2C(C#N)=C(N)C(C#N)(C#N)C(c3ccc(F)cc3)[C@H]2C1 (some centres not stated),3.68 (active)
11,Nc1nnc(SCc2ccc(Cl)cc2Cl)s1,1.92 (inactive)
12,Fc1ccc(-c2cnc3ccccc3n2)cc1,-2.09 (inactive)
13,O=[N+]([O-])c1ccc(C=NC2CCCc3c2[nH]c2ccc(Br)cc32)cc1 (configuration not stated),1.22 (inactive)
14,C#CCN1C(=O)S/C(=C\c2ccc(N3CCCC3)cc2)C1=O,-1.24 (inactive)
15,Cn1nc(C(F)(F)F)cc1C(=O)O,-1.06 (inactive)
16,CN(C)C(=O)CSc1nnc(N)s1,3.85 (active)
17,O=C1ON=C(c2ccccc2)/C1=C/N1CCCCC1,-1.47 (inactive)
18,O=S(=O)(Nc1ccc(S(=O)(=O)Nc2ccccc2Cl)cc1)c1ccc2c(c1)OCCO2,-1.07 (inactive)
19,CS(=O)(=O)N1CCc2cc(S(=O)(=O)N3CCC(c4ccccc4)CC3)ccc21,1.49 (inactive)
20,O=C(COc1ccc(Br)cc1)NCC1CCCO1 (configuration not stated),-1.54 (inactive)
21,Cc1nc2ccccc2nc1C=O,-2.07 (inactive)
22,N#CC(C#N)C(c1ccsc1)c1c(-c2ccccc2)[nH][nH]c1=O (configuration not stated),3.37 (active)
23,CN(C)S(=O)(=O)Nc1cccc([N+](=O)[O-])c1,1.12 (inactive)

row,SMILES,fold change
1,O=[N+]([O-])c1ccc(NCCc2cccs2)nc1,2.58 (active)
2,NCCCNc1ccc([N+](=O)[O-])cc1Cl,1.09 (inactive)
3,NC(=O)c1cc2ccccc2o1,2.76 (active)
4,O=C1CSc2ccc(NC(=O)C3CCCC3)cc2N1,1.29 (inactive)
5,Nc1nc(SCC(=O)Nc2ccc(Br)cc2)sc1C(=O)Nc1nccs1,-1.48 (inactive)
6,CC(=O)Nc1sc2c(c1C(N)=O)CCCC2,-1.98 (inactive)
7,CC(=O)N1CCCc2cc(S(=O)(=O)NC(C)(C)C)ccc21,-1.21 (inactive)
8,Cc1cc(C)c(CCl)c(C)c1/C=N/O,1.02 (inactive)
9,CC(C)(C)c1cc(Cl)cc(Cc2cc(C(C)(C)C)c(O)c(C(C)(C)C)c2)c1O,-1.42 (inactive)
10,O=[N+]([O-])c1ccc(N2CCN(S(=O)(=O)c3ccc(Cl)cc3)CC2)cc1,-1.84 (inactive)
11,N#Cc1sc2nc(-c3cccs3)ccc2c1N,5 (active)
12,O=C(c1cccs1)[C@H]1CCCC[C@H]1C(=O)O,1.2 (inactive)
13,Cc1ccc(-c2nc(Cn3c(-c4cscn4)nc4ccccc43)cs2)cc1,-1.62 (inactive)
14,Nc1ccc(N2CCOCC2)c(Cl)c1,4.13 (active)
15,O=C1CCCN1c1ccc(S(=O)(=O)Cl)cc1,1.34 (inactive)
16,CCN(CC)CC(=O)Nc1sc2c(c1C(N)=O)CCCC2,1 (inactive)
17,S=c1n(CN2CCOCC2)nnn1-c1ccccc1,4.24 (active)
18,O=[N+]([O-])c1ccc(O)c(C=Nc2ccc(I)cc2)c1,inactive
19,N#CC1=C(N)Oc2ccc(N)cc2C1c1cccnc1 (configuration not stated),2.15 (inactive)
20,COc1ccc(C2C3CCC=C3C(C#N)=C(N)C2(C#N)C#N)cc1 (configuration not stated),-1.15 (inactive)
